# Source: PubChem (several laboratories)
# Hits are enriched below; roughly 5.3% of the tested compounds scored in any of these assays.
# PostGolgi ctrl = growth inhibition of yeast control strain, primary screen, counter-screen for post-Golgi transport modulator project. efflux-deficient yeast background strain, growth absorbance A615, 16 h. AID 738, 2007. 98,000 tested, 5% active. inhibition, % at 10 µM
# PostGolgi yeast = phenotypic screen on post-Golgi transport, primary screen; post-Golgi transport phenotypic cell assay; inhibition, % at 10 µM; 98,000 tested, 0.9% active;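 further: yeast cells grown in 1536-well plates; yeast grown about 18 h at 30C before absorbance read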
# Measles CPE = compounds protecting cells from measles virus cytopathic effect, primary screen, measles RdRp inhibitor project, single point, MLSMR library, absorbance. Measles virus-infected cells, CPE protection. protection (pct of control), % at 4 µM. 140,000 tested, 1.5% active; in the data active means protection mostly above about 24%, no sharp cut-off; inactive means mostly below about 26%
# MT1-MMP txn act = MT1-MMP promoter reporter activation – cell-based, luciferase luminescence, primary screen; HT1080 MT1-MMP promoter luciferase reporter, overnight; hits give high values; activation factor at 10 µM; 86,000 tested, 0.16% active;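 active means activation factor of at least 2 for MT1-MMP transcription at 10 µM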
# Hits are given with their value; – = inactive; · = no result shown. Unless noted, no stated cut-off is given here; in the data, active means inhibition above about 30%; inactive means the rest.
SMILES,PostGolgi ctrl,PostGolgi yeast,Measles CPE,MT1-MMP txn act
CC(C)(C)c1ccc(NC(=O)COc2ccc(-n3ccnc3)cc2)cc1,58,73,–,–
Cc1ccc(S(=O)(=O)N2CCN(C3CCC(c4ccccc4)CC3)CC2)cc1 (centres undefined),96,89,–,·
COC(=O)C1(C)C=CC2(CCCCC2)N1C(=O)c1ccccc1 (centres undefined),·,·,·,–
O=C(O)c1cccn1Cc1ccccc1F,–,–,44,–
CC(/C=N/NC(=O)c1ccncc1)=C\c1ccc(C(C)C)cc1,35,30,–,·
CCSc1nnc(Cc2cc(=O)[nH]c(=O)[nH]2)n1-c1cc(C)ccc1C,30,–,–,–
Cc1cc(C)n2c(SCc3cccs3)nnc2n1,37,–,–,–
O=C(NCc1cccc(C(F)(F)F)c1)C1CC(c2c(Cl)cccc2Cl)=NO1 (centres undefined),34.0,–,–,·
COc1cc2cc3c(N)c(C(=O)Nc4sc(C)c(C)c4C#N)sc3nc2cc1OC,–,–,–,·
CCN(CC)C(=O)CSC1=Nc2ccccc2C2=NC(Cc3c[nH]c4ccccc34)C(=O)N12 (centres undefined),34,–,–,–
CC1(C)Cc2c(sc3c2c(=N)n(Cc2ccco2)c(=O)n3Cc2ccc(F)cc2)CO1,64,–,–,–
Cc1ccc(N(CC(=O)N2CCc3ccccc32)S(=O)(=O)c2cccs2)cc1,–,–,–,–
Cc1ccc(Nc2nc3c(c(=O)[nH]c(=O)n3C)n2Cc2ccc(F)cc2)cc1,·,·,–,–
CCOc1cc(C2NC(=O)NC(C)=C2C(=O)OCc2ccccc2)ccc1O (centres undefined),–,–,46.6,–
O=C(O)CCCC(=O)Nc1cccc(C(F)(F)F)c1,–,–,–,–
Cc1ccccc1-c1ccc(C(=O)NCc2ccccc2)o1,·,·,–,·
CC(C)(C)NC(=O)C1Cc2ccccc2CN1C(=O)Nc1ccccc1Cl (centres undefined),–,–,–,·
Cn1c(=O)c(C(=O)COC(=O)c2cc(C(F)(F)F)nc3c(C(F)(F)F)cccc23)c(N)n(Cc2ccccc2)c1=O,·,·,·,–
CCC(=O)Nc1ccc(/C(C)=N/NC(=O)c2c(-c3ccccc3Cl)noc2C)cc1,·,·,–,·
O=C1O/C(=C/c2ccccc2)c2ccccc21,·,·,–,·
Cn1cccc1/C=C1\SC(=S)N(NC(=O)c2ccccc2)C1=O,·,·,27,·
CC(C)C(NS(=O)(=O)c1ccccc1)C(=O)OCc1cc([N+](=O)[O-])cc2c1OCOC2 (centres undefined),·,·,–,·
O=c1c2ccccc2ncn1CCCSc1ccc(Cl)cc1,42,–,–,·
CC(C)c1nc(SCC(=O)N2c3ccccc3CC2C)c2ccccc2n1 (centres undefined),37,–,–,·
Cc1ccc(NC2c3ccccc3C(=O)N2CCN2CCOCC2)cc1 (centres undefined),–,–,–,·
SMILES,PostGolgi ctrl,PostGolgi yeast,Measles CPE,MT1-MMP txn act
COC(=O)[C@@H]1C[C@@]2(O)[C@@H](O)[C@@H](O)[C@@H](O)C[C@H]2N1Cc1ccc(C(C)(C)C)cc1,·,·,·,–
Cc1cccc(NC(=O)Cn2cnc3c(cnn3-c3ccc(F)cc3)c2=O)c1C,46,–,–,–
O=C(C1CCCN(S(=O)(=O)c2ccc(Cl)cc2)C1)N(Cc1cccs1)C1CC1 (centres undefined),–,93.8,–,–
O=C(Nc1ccc(Cl)cc1C(F)(F)F)c1ccccc1,·,·,–,·
CCCOC(=O)c1ccc(Oc2c(-c3ccc(O)cc3O)n[nH]c2C)cc1,38,–,–,–
Fc1ccc2c(c1)C(c1ccc(N3CCOCC3)cc1)=NNC(c1cccs1)=N2,36,–,–,·
N#CC(C(=O)OC1CCCCC1)c1nc2ccccc2nc1N1CCOCC1 (centres undefined),40.4,–,–,–
Cc1ccccc1N1C(=O)N(c2cccc(C(F)(F)F)c2)C2CS(=O)(=O)CC21 (centres undefined),39.4,–,–,–
C/C(Nc1ccc(F)cc1)=C(/C#N)C(N)=O,–,–,–,–
O=C(NCCCN1CCOCC1)C(=O)N/N=C/c1c2ccccc2cc2ccccc12,·,·,–,·
CC(C)(C)c1nn2cnnc2n(/N=C/c2ccccc2)c1=O,·,·,–,·
[O-]/[N+](=C\c1ccc(OC(F)F)cc1)c1ccccc1,–,–,42,–
Nc1c(C(O)(C(F)(F)F)C(F)(F)F)cc(C(O)(C(F)(F)F)C(F)(F)F)c2ccccc12,·,·,–,–
Fc1ccc(Cn2c(-c3cscn3)nc3ccccc32)c(Cl)c1,34,–,–,–
Nc1nonc1-c1nc2ccccc2n1Cc1ccc(F)cc1Cl,–,–,–,–
O=C(COc1ncnc2c(Cl)cc(Cl)cc12)NCCC1=CCCCC1,–,–,–,–
